Assay results taken from PubChem BioAssay AID588511 (Johns Hopkins Ion Channel Center, 2011).
About 3,600 (1.2%) of roughly 310,000 compounds were called active.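 Rule for the calls: active = ratio plate-corrected score three or more library SD toward inhibition, starting fluorescence score within five deviations; inactive = the rest.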 The sample as a whole holds a higher share of actives than the screen did.

target: Anoctamin-1 (Mus musculus) (UniProt Q8BHY3); assay: TMEM16A chloride channel inhibitors, primary screen, cell-based, HTS (AID 588511); conditions: HEK293 TMEM16A/YFP iodide influx fluorescence, ionomycin; at 10 µM;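 for normalized B-score (activity score, 25-100; higher = stronger inhibition): score derived from kinetic fluorescence span divided by baseline fluorescence per well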
Sequence (Q8BHY3 whole entry, looked up): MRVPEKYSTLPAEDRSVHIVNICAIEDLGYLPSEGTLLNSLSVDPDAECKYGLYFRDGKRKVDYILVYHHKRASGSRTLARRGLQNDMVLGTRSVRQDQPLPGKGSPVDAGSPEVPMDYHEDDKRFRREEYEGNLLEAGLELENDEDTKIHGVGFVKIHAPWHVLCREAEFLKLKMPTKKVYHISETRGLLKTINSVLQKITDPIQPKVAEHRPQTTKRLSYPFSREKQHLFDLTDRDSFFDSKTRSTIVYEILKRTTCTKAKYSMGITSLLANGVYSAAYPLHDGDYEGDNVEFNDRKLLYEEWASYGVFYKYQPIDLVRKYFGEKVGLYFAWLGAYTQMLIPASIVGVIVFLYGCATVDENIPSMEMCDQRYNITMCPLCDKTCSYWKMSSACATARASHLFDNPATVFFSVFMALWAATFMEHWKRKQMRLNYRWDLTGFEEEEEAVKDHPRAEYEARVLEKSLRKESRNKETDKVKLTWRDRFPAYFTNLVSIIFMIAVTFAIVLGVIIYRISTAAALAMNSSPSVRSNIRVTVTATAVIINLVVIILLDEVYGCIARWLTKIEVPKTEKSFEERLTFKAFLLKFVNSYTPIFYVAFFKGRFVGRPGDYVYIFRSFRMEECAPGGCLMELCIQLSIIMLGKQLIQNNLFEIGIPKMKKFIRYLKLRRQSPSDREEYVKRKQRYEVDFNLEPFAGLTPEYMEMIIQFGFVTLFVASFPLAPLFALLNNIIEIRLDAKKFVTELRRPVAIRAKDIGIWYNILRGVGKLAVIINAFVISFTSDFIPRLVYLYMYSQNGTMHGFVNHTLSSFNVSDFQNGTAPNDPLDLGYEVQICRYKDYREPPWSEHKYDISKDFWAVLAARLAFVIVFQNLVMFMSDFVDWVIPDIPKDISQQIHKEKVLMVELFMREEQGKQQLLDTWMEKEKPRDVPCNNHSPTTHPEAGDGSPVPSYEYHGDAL

Structure (SMILES) | normalized B-score (activity score, 25-100; higher = stronger inhibition)
CCN(C(=O)Cc1nc(N)n[nH]1)C1(C(=O)Nc2ccccc2)CCCCC1 | inactive
COc1ccccc1CNC(=O)CNC(=O)c1cn(-c2ccccc2OC)c(=O)c2ccccc12 | inactive
O=[N+]([O-])C(=c1ccc2c(c1)N1C3=C(CCCC3)CC3CCCCC31N=2)[N+](=O)[O-] (stereo unspecified) | inactive
COc1cccc(CNC(=O)c2cccnc2Sc2ccc(Cl)cc2)c1 | inactive
Cc1ccc(-n2c(SCC(=O)NCCC3=CCCCC3)nc3n[nH]c(C)c3c2=N)cc1Cl | inactive
COCCN(C(=O)CCC(=O)Nc1nccs1)C(C(=O)NCCC(C)C)c1ccc(F)cc1 (stereo unspecified) | inactive
COc1ccc([C@H]2[C@H](C(C)=O)N3N=Cc4ccccc4C3C23C(=O)OC(C)(C)OC3=O)cc1 (stereo partly specified) | inactive
CC(C)c1ccc2c(c1)c(SC(C)(C)C)c(CC(C)(C)C(=O)O)n2Cc1ccc(Cl)cc1 | 100 (active)
O=S(=O)(NCc1ccc(Cl)cc1Cl)c1cccs1 | inactive
CCOC(=O)c1cccc(NC(=O)CCn2nnc3ccccc32)c1 | 100 (active)
COc1ccc(CCNC(=O)c2ccccc2OCc2ccccc2)cc1 | inactive
Cc1ccccc1C(=O)N1CCC(C(=O)Oc2ccc(C#N)cc2)CC1 | inactive
Cc1cn(C2OC[C@@H](O)[C@@H]2CO)c(=O)[nH]c1=O (stereo partly specified) | inactive
CCOC(=O)c1ccc(NC(=O)c2cccnc2)cc1 | inactive
COc1cccc(-n2c(=O)c3c(C)c(C(=O)N(C)C)sc3n(CC(=O)NCCc3ccc(OC)c(OC)c3)c2=O)c1 | inactive
CC(Oc1ccc(Cl)cc1)c1ccnn1S(C)(=O)=O (stereo unspecified) | inactive
CSc1ncc(Sc2ccccc2)c(C(=O)O)n1 | inactive
Cc1nc(SCC(=O)N2CC(=O)Nc3ccccc32)c2c(C)c(C)sc2n1 | inactive
Cc1ccnc(N2C(=O)c3ccccc3C2Nc2ccc3c(c2)OCCO3)c1 (stereo unspecified) | inactive
O=C(Nc1cccc(S(=O)(=O)N2CCCCC2)c1)c1ccc2c(c1)OCO2 | inactive
CC(C)NS(=O)(=O)c1ccc(NC(=O)C2CCCCC2)cc1 | inactive
Cc1ccc(/C=C2/SC(=S)N(CCC(=O)NCCCN3CCOCC3)C2=O)cc1 | inactive

Structure (SMILES) | normalized B-score (activity score, 25-100; higher = stronger inhibition)
Cc1c(NS(=O)(=O)c2ccc(NC3CCCC3)c([N+](=O)[O-])c2)c(=O)n(-c2ccccc2)n1C | inactive
CCCCSc1nnc2c(n1)OC=Nc1ccccc1-2 | inactive
Cc1nn(CC(=O)Nc2ccc(F)cc2)c(=O)c2ccccc12 | inactive
COc1ccc(-n2c(C)cc(C(=O)COC(=O)c3cc(OC)c(OC)cc3NC(=O)c3cccs3)c2C)cc1 | inactive
CN(C)CCCN(C(=O)c1ccc(S(=O)(=O)N2CCCc3ccccc32)cc1)c1nc2ccc(F)cc2s1 | inactive
NC(=O)c1c(Nc2nc3c(F)cccc3s2)sc2c1CCCC2 | 25 (active)
O=C(CCN1C(=O)C2CCCCC2C1=O)Nc1ccc(OC(F)F)cc1 (stereo unspecified) | inactive
CC1CCN(C(=O)c2ccc(CSc3ccc(Cl)cc3)cc2)CC1 | 25 (active)
O=C(NCc1ccncc1)NC12CC3CC(CC(C3)C1)C2 | inactive
Cc1ccc(CN2CCN(Cc3ccc(OCCO)cc3)CC2CCO)o1 (stereo unspecified) | inactive
CN(C)/N=C/c1cc(Cl)cc([N+](=O)[O-])c1O | inactive
CC(=O)N(C1=C(Cl)C(=O)c2ccccc2C1=O)c1ccc(C(=O)O)cc1 | 100 (active)
C=CCn1c2ccccc2c2nnc(SCc3[nH]c(=O)[nH]c3C(=O)CCCCC(=O)OCC)nc21 | inactive
C=CCOc1ccc(/C=C/C(=O)OC(C)C(=O)Nc2ccc(NC(C)=O)cc2)cc1 (stereo unspecified) | inactive
COc1cc(N2C(=O)CC3(CCCC3)CC2=O)cc(OC)c1OC | inactive
COc1ccc(C(=O)CCC(=O)Nc2ccc(Cl)cc2)cc1 | inactive
COc1ccc(CNC(=O)C(=O)N2CCC3(CC2)OCCN3S(=O)(=O)c2ccc(C)cc2)cc1 | inactive
CC1=C/C(=N\OS(=O)(=O)c2ccccc2)C=CC1=O | 25 (active)
Oc1c(Cl)cc(Cl)c(Cl)c1Cc1c(O)c(Cl)cc(Cl)c1Cl | 100 (active)
c1ccc2c(c1)C(=NC1CCCCC1)NC2=NC1CCCCC1 | inactive
CCCCCCCCn1c2c(c(=N)c3c1CCC3)CCCC2 | 100 (active)
COc1ccc(CCNC(=O)C(=O)NCC2OCCN2S(=O)(=O)c2ccc(F)cc2)cc1OC (stereo unspecified) | inactive

Structure (SMILES) | normalized B-score (activity score, 25-100; higher = stronger inhibition)
COCc1c(C(=O)N/N=C(\C)c2ccncc2)nnn1-c1nonc1N | inactive
Fc1ccccc1COc1cccc2cccnc12 | inactive
COc1ccc(N(C)S(=O)(=O)c2ccc3c(c2)CC(C)N3C(=O)C2CC2)c(OC)c1 (stereo unspecified) | inactive
CSc1ccc(C(=O)C2CCCN(C(=O)c3ccc(C)nc3)C2)cc1 (stereo unspecified) | inactive
O=C(C1CC1)N1CCN=C1SCc1ccc(Cl)cc1 | inactive
COC(C[C@@H]1O[C@@H]1C(=O)[C@H](C)OCc1ccccc1)OC | inactive
COc1ccc(NC(=O)C2=CC(c3ccc(OC)c(OC)c3)=NS(=O)(=O)N2C)cc1 | 25 (active)
COc1ccc(/C=C2/SC(=O)N(CCCCCC(=O)Nc3ccccc3C(=O)O)C2=S)cc1 | 100 (active)
COc1ccc(OCCCn2cccc2/C=C2/C(=N)N3OC(C)=CC3=NC2=O)cc1 | 25 (active)
CCOC(=O)[C@H]1[C@H]2COc3ccc(Cl)cc3[C@@H]2N2C(=O)c3cc(C)ccc3NC(=O)[C@@]12C | inactive
COC(=O)c1ccc(OC(=O)c2nn(C)cc2Cl)c(OC)c1 | inactive
CCC(C)(C(=O)Nc1ccccc1C)N(C(=O)CNC(C)=O)c1ccc(C)cc1 (stereo unspecified) | inactive
CCc1ccc[n+](-c2nc([O-])sc2C=O)c1 | inactive
Cn1c(=O)cc(OCCCC(=O)N2CCN(Cc3ccc4c(c3)OCO4)CC2)c2ccccc21 | inactive
Cc1ccc(CNC(=O)C2CCCN2S(=O)(=O)c2ccc3c(c2)C(C)(C)C(=O)N3C)cc1 (stereo unspecified) | inactive
CC(=O)NCCc1nc2cc(NC(=O)c3ccccc3)ccc2n1C | inactive
CCOn1c(=O)c(=O)n(O)c2ccccc21 | inactive
O=C(CNC(=O)c1ccccc1)Oc1ccc([N+](=O)[O-])cc1 | inactive
COc1ccnc(Oc2ccccc2)c1-c1ncn[nH]1 | inactive
COc1ccccc1CNC(=O)CSc1nc(=O)n(Cc2ccncc2)c2c1CCC2 | inactive
CC(NC(=O)c1ccco1)C(=O)Nc1nc(-c2ccccn2)cs1 (stereo unspecified) | 100 (active)
N=c1oc2ccccc2cc1C(=O)NCc1ccccc1 | inactive
